Drawing on PubChem BioAssay, this text covers composite z-score and z-score for eight compounds.

The source made the active and inactive calls.

The subject of assay [1] is Wnt5a (protein binding on small-molecule microarray). Briefly: small molecules binding Wnt5a protein – biophysical, small-molecule microarray, 635/667 nm fluorescence, primary screen (AID 1142).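 Further: fluorescence read at 667 nm with signal to noise per printed feature.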 The following applies: 635 nm fluorescence, higher = more signal.
The nature of assay [2]: ATP-based viability of Huh7 replicon cells – cell-based, CellTiter-Glo luminescence, basal, 48 h, cytotoxicity control for HCV replication inhibitor project, primary screen (AID 1143).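 Further: Huh7 hepatoma cells carrying a hepatitis C replication reporter with no stimulus; test concentration not given here.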 The following applies: higher = more signal, called active from +8 up or from −8 down.
Assay [3] in a line: basal CRE-LacZ reporter activity in PC12 – cell-based, unstimulated, primary screen (AID 1145). To be noted: no forskolin, luminescence, 4.5 h, higher = more signal, called active from +8 up or from −8 down.
Assay [4] is described as follows: forskolin-driven CRE-LacZ activity in PC12 – cell-based, CRE-LacZ reporter, forskolin-stimulated, primary screen (AID 1146).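 Further: PC12 cells with 6xCRE LacZ reporter stimulated by forskolin 10 µM; beta-galactosidase reporter signal reflecting CREB driven transcription.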 To be noted: luminescence, 4.5 h, higher = more signal, called active from +8 up or from −8 down.
Assay [5] deals with Streptavidin (Streptomyces avidinii) (UniProt P22629). Briefly: compounds binding control protein streptavidin – biophysical, small-molecule microarray, 635/667 nm fluorescence, artefact control for SMM compound annotation, primary screen (AID 1147).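 Further: signal reflects streptavidin binding to arrayed compounds as a control protein.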 The following applies: higher = more signal.
Streptavidin (Streptomyces avidinii), sequence (P22629 whole entry, looked up): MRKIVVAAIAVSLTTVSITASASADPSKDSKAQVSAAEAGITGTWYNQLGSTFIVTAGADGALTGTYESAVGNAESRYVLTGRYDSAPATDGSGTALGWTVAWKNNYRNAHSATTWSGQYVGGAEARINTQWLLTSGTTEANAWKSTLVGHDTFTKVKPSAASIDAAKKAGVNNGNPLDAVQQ
Assay [6] in a line: probe aInhba binding on compound microarray – biochemical, small-molecule microarray, 635/667 nm fluorescence, primary screen (AID 1148).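 Further: score merges 667nm spot fluorescence with signal-to-noise for antibody binding to printed compounds.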 The following applies: higher = more signal.
Assay [7] concerns the target Torsin-1A (Homo sapiens) (UniProt O14656). Briefly: TOR1A wild-type binding on microarray – cell lysate, small-molecule microarray, lysate, 635/667 nm, primary screen (AID 1149). The following applies: COS7 hTOR1A-WT lysate, 635 nm fluorescence, higher = more signal.
Assay [8] has the same target. As to the kind of experiment: torsin A mutant lysate binding on microarrays – cell lysate, small-molecule microarray, COS7 lysate, 635/667 nm fluorescence, primary screen (AID 1150).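 Further: score pools 667 nm emission and signal to noise measuring lysate protein binding.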 The following applies: COS7 hTOR1A mutant lysate, 635 nm fluorescence, higher = more signal.
Assay [9] has as its system Sonic hedgehog protein (Shh). Briefly: Sonic hedgehog microarray binding compounds – biochemical, small-molecule microarray, 635/667 nm fluorescence, primary screen (AID 1151).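 Further: Shh protein binding to compounds spotted on small-molecule microarray slides; score combines spot fluorescence intensity with signal-to-noise across triplicate slides.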 To be noted: 635 nm fluorescence, higher = more signal.
Assay [10] in a line: optical density shifts of acrAB sulA E. coli – strain DRC41, OD650, 48 h, E. coli filamentation inducer project, primary screen (AID 1152).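 Further: E. coli MC1000 strain DRC41 lacking acrAB efflux pump and sulA.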 The following applies: higher = more signal, called active from +8 up or from −8 down.
The nature of assay [11]: probe aLefty1 binding on compound microarray – biochemical, small-molecule microarray, 635/667 nm fluorescence, primary screen (AID 1153).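 Further: score merges spot fluorescence with signal-to-noise ratio from the scanned slide images.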 The following applies: higher = more signal.
Assay [12] in a line: plasmodial surface anion channel blockers, osmotic lysis – cell-based, P. falciparum Indochina, OD700, 1 h, primary screen (AID 1154). To be noted: P. falciparum Indochina infected RBC osmotic lysis, higher = more signal, called active from +8 up or from −8 down.
Assay [13] can be described thus: plasmodial surface anion channel blockers, osmotic lysis – cell-based, P. falciparum Indochina, OD700, 2 h, primary screen (AID 1155).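 Further: lysis reports solute entry through the parasite surface anion channel PSAC.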 To be noted: P. falciparum Indochina infected erythrocytes, higher = more signal, called active from +8 up or from −8 down.
Assay [14] can be described thus: changes in parasitized red cell lysis, either direction – P. falciparum Indochina, OD700, 3 h, PSAC antagonist project, primary screen (AID 1156). The following applies: P. falciparum-infected erythrocytes, osmotic lysis, higher = more signal, called active from +8 up or from −8 down.
Assay [15] is described as follows: plasmodial surface anion channel blockers, osmotic lysis – cell-based, P. falciparum Indochina, OD700, 18 h, primary screen (AID 1157). The following applies: P. falciparum Indochina infected erythrocytes, osmotic lysis OD700, 18 h; higher = more signal, called active from +8 up or from −8 down.
Assay [16] can be described thus: S6 kinase pathway phospho-S6 level changes – cell-based, A549, cytoblot, luminescence, serum-stimulated, primary screen (AID 1158).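 Further: serum-stimulated A549 lung adenocarcinoma cells; signal is phosphorylated S6 detected by cytoblot immunostaining with HRP secondary.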 The following applies: 5 h, higher = more signal.
In assay [17] the target is NADPH oxidase 2 (Homo sapiens) (UniProt P04839). As to the kind of experiment: compounds shifting NOX2 Amplex Red fluorescence – cell-based, HEK293-NOX2, PMA-stimulated, NOX inhibitor project, primary screen (AID 1159). Further: test concentration not given here. To be noted: 45 min, higher = more signal, called active from +8 up or from −8 down.
NADPH oxidase 2 (Homo sapiens), sequence (P04839 whole entry, looked up): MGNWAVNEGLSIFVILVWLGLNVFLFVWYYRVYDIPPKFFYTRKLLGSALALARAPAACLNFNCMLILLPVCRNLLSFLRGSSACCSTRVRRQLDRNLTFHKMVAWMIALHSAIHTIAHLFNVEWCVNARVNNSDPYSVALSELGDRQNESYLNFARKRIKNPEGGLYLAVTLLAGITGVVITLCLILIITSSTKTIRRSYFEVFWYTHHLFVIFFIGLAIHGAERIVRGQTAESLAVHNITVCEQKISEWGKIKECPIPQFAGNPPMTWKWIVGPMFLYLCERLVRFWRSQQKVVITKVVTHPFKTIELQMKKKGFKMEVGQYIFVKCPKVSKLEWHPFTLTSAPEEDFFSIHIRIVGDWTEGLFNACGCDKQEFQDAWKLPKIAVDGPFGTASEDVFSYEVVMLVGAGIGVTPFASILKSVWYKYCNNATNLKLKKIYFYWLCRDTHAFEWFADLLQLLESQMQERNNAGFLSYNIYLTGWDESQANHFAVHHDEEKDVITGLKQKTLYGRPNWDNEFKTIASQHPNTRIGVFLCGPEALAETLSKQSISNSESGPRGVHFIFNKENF
Assay [18] addresses NADPH oxidase 4 (Homo sapiens) (UniProt Q9NPH5). As to the kind of experiment: compounds shifting NOX4 Amplex Red fluorescence – cell-based, HEK293-NOX4, tetracycline-induced, NOX inhibitor project, primary screen (AID 1160). To be noted: HEK293-NOX4, Amplex Red H2O2 fluorescence, 45 min; higher = more signal, called active from +8 up or from −8 down.
The target of assay [19] is NADPH oxidase 5 (Homo sapiens) (UniProt Q96PH1). Briefly: compounds shifting NOX5 Amplex Red fluorescence – cell-based, HEK293-NOX5, NOX inhibitor project, primary screen (AID 1161). To be noted: HEK293-NOX5, ionomycin, 45 min, higher = more signal.
NADPH oxidase 5 (Homo sapiens), sequence (Q96PH1 whole entry, looked up): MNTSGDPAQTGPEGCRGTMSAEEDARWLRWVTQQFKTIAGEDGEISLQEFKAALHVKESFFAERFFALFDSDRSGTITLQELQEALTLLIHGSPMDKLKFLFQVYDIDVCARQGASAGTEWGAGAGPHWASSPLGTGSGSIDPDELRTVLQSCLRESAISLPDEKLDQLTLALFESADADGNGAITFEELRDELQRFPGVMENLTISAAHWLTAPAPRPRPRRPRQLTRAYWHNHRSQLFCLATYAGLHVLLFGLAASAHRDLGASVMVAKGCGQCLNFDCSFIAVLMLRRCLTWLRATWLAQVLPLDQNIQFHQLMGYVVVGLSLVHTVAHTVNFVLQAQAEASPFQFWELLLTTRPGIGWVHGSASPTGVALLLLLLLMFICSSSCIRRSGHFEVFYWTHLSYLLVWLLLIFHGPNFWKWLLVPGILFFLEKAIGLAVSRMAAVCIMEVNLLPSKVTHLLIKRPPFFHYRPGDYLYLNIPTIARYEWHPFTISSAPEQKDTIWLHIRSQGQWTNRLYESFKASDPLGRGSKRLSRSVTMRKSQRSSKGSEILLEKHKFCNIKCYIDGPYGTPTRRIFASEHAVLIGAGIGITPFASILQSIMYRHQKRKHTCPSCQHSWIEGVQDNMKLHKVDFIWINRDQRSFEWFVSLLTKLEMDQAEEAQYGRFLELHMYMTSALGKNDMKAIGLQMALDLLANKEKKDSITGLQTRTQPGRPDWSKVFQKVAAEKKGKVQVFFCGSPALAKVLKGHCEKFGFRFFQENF
Assay [20] can be described thus: compound effects on lung adenocarcinoma cell viability – A549, calcein-AM fluorescence, 48 h, basal, profiling panel (AID 1162). Further: test concentration not given here. The following applies: higher = more signal.

NADPH oxidase 4 (Homo sapiens), sequence (Q9NPH5 whole entry, looked up): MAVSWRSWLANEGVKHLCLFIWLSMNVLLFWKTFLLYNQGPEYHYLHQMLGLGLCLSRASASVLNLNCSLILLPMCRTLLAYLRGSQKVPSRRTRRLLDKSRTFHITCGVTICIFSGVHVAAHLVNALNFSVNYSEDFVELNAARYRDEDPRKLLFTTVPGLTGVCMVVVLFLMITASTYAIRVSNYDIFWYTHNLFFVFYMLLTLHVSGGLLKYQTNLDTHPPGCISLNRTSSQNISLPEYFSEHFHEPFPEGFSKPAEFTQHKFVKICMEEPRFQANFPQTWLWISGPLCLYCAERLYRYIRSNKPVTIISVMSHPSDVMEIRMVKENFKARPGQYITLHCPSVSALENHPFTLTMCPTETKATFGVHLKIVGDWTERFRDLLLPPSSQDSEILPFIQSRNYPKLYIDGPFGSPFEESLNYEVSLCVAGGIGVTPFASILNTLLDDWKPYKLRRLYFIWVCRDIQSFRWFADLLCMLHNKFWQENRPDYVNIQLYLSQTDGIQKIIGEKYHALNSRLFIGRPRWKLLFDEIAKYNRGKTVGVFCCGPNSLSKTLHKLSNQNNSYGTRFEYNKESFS
Torsin-1A (Homo sapiens), sequence (O14656 whole entry, looked up): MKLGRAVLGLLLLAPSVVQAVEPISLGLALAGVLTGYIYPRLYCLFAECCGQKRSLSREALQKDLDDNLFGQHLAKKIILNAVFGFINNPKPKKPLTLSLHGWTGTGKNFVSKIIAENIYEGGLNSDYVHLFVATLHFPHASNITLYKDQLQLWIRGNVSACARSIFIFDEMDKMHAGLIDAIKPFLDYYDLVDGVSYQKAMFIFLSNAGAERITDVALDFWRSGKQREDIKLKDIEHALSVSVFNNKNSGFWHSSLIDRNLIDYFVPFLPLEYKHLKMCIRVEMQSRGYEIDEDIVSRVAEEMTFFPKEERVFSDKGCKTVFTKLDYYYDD

Consider `CCOC(=O)C[C@H]1[C@H](OC(=O)c2ccc(C(=O)c3ccccc3)cc2)[C@@H](NC(=O)Cc2ccc(OC)cc2)c2cc(OCCCO)ccc2N1C(=O)Cc1ccc(OC)cc1`, for which the composite z-score in assay [1] is 0.296; in assay [5] it was 0.598; in [6], -0.122; in the assay with Torsin-1A (Homo sapiens) [7], 0.226; in the assay with Torsin-1A (Homo sapiens) [8], 0.413; in [9] it was 0.697. In addition, the composite z-score in assay [11] came to 0.357. The z-score in assay [2] was -0.69 (inactive); in assay [3], 2.14 (inactive); in assay [4], -0.899 (inactive); in [10], 1.89 (inactive); in assay [12] it was 4.37 (inactive); in assay [13], -0.625 (inactive). The z-score in [14] was 0.0901 (inactive); in assay [15], -1.14 (inactive); in [16] it was 1; in assay [17], 0.676 (inactive); in [18], 0.79 (inactive); in [19], 1.52. For the same compound, the z-score in assay [20] is 2.13.
Consider `NCCCCCNC(=O)[C@H]1C[C@H]2C(=O)NCC(=O)N2[C@H]1c1ccc(O)cc1`, for which the composite z-score in [1] was 0.518; in assay [5], 1.72; in assay [6], -0.0419; with Torsin-1A (Homo sapiens) [7], 1.69; in the assay with Torsin-1A (Homo sapiens) [8], 0.376; in assay [9], 2. Further, the composite z-score in [11] is -0.147. The z-score in assay [2] was -0.108 (inactive); in [3] it was 0.679 (inactive); in assay [4], 0.407 (inactive); in assay [10], 1.01 (inactive); in assay [12] it was 0.365 (inactive); in [13], 0.113 (inactive). The z-score in assay [14] is -1.79 (inactive); in [15] it was 0.252 (inactive); in assay [16], -0.565; in [17], 0.653 (inactive); in [18], -1.24 (inactive); in assay [19], 0.566. The z-score in [20] was -0.0704.
As to `COc1ccc([Si](C)(C)[C@H]2[C@H](CC(=O)N(CCO)Cc3ccccc3)O[C@@]3(C(=O)N(Cc4ccc(N5CCOC5=O)cc4)c4ccccc43)[C@@H]2C)cc1`, the composite z-score is -0.0226 in assay [1]; 0.295 in [5]; 0.0111 in [6]; 0.442 with Torsin-1A (Homo sapiens) [7]; 0.0957 with Torsin-1A (Homo sapiens) [8]; 1.73 in assay [9]. The same compound showed a composite z-score in assay [11] of -0.123. Also, the z-score in assay [2] is -2.42 (inactive); in assay [3] it was 1.05 (inactive); in assay [4], -0.871 (inactive); in assay [10] it was 1.22 (inactive); in assay [12] it was 25.1 (active); in assay [13] it was 14.5 (active). Moreover, the z-score in assay [14] was -0.084 (inactive); in assay [15], 2.17 (inactive); in assay [16], -0.141; in assay [17], 0.815 (inactive); in assay [18], -0.23 (inactive); in assay [19], 1.34. Also, the z-score in assay [20] is -0.832.
Regarding `COC(=O)C(CC#Cc1ccc2c(c1)[C@]1(C(=O)N2)[C@H](c2ccccc2OCCO)N2[C@H](c3ccccc3)[C@H](c3ccccc3)OC(=O)[C@H]2[C@@H]1C(=O)N1CCCCCCC1)C(=O)OC`, the composite z-score is 2.33 in assay [1]; 3.71 in assay [5]; 2.15 in assay [6]; 2.87 with Torsin-1A (Homo sapiens) [7]; 3.23 with Torsin-1A (Homo sapiens) [8]; 1.32 in assay [9]. This compound came in with a composite z-score in assay [11] of 2.82. Also, the z-score is -2.45 (inactive) in assay [2]; 0.212 (inactive) in assay [3]; -0.706 (inactive) in assay [4]; 1.02 (inactive) in assay [10]; 0.867 (inactive) in assay [12]; 0.71 (inactive) in assay [13]. The z-score is 0.776 (inactive) in assay [14]; 0.51 (inactive) in assay [15]; 0.67 in assay [16]; 0.797 (inactive) in assay [17]; 0.68 (inactive) in assay [18]; 2.04 in assay [19]. Besides, the z-score in assay [20] was 0.447.
Regarding `COc1ccc(CCNC(=O)[C@@]2(Sc3ccc(C)cc3)CC(=O)N(Cc3ccccc3)[C@@H]2c2ccc(CO)cc2I)cc1`, the composite z-score in assay [1] was -0.221; in [5] it was -0.225; in [6], -0.24; in the assay with Torsin-1A (Homo sapiens) [7], 0.272; with Torsin-1A (Homo sapiens) [8] it was 0.192; in assay [9], -0.631. The compound further returned a composite z-score in [11] of -0.321. Besides, the z-score was -1.9 (inactive) in assay [2]; 1.13 (inactive) in assay [3]; 1.72 (inactive) in assay [4]; 1.15 (inactive) in [10]; 12.6 (active) in [12]; 1.57 (inactive) in assay [13]. Moreover, the z-score in [14] was 0.0585 (inactive); in assay [15], 0.572 (inactive); in [16], -0.262; in assay [17], 1.82 (inactive); in [18], -1.14 (inactive); in assay [19], 1.78. The z-score in [20] is 0.648.
For the compound `C=C(/C(=C/C[C@H](OC(C)=O)c1cccc(OCCO)c1)c1cc(C(=O)OC)ccc1OC)C(C)C`, the composite z-score in [1] was -0.0431; in [5] it was -0.948; in assay [6], -0.128; in the assay with Torsin-1A (Homo sapiens) [7], -0.0282; in the assay with Torsin-1A (Homo sapiens) [8] it was -0.193; in assay [9], 0.237. For the same compound, the composite z-score in assay [11] is -0.191. For the same compound, the z-score in assay [2] was -0.802 (inactive); in assay [3] it was 11.7 (active); in assay [4] it was -1.02 (inactive); in [10] it was 1.81 (inactive); in assay [12], 6.36 (inactive); in assay [13], 1.29 (inactive). The z-score is 2.46 (inactive) in [14]; 0.576 (inactive) in [15]; -0.228 in assay [16]; 2.19 (inactive) in [17]; 1.84 (inactive) in assay [18]; -1.06 in assay [19]. In addition, in assay [20], the z-score is 1.75.
Consider `C=C(COC)C(=O)CC[C@@H](OC(=O)c1ccccc1-c1ccccc1C(=O)O)c1cccc(OCCO)c1`, for which the composite z-score is 0.0174 in assay [1]; -0.52 in assay [5]; -0.128 in assay [6]; 0.785 in the assay with Torsin-1A (Homo sapiens) [7]; 0.455 with Torsin-1A (Homo sapiens) [8]; 0.404 in [9]. For the same compound, in assay [11], the composite z-score was -0.144. Moreover, the z-score in assay [2] was 0.483 (inactive); in [3], 2.37 (inactive); in assay [4] it was 0.0416 (inactive); in assay [10], 0.908 (inactive); in assay [12], 8.07 (active); in assay [13], 1.28 (inactive). In addition, the z-score in assay [14] is 1.28 (inactive); in assay [15] it was 0.236 (inactive); in assay [16], -0.178; in assay [17], 3.24 (inactive); in assay [18], 1.34 (inactive); in assay [19] it was -0.986. For the same compound, the z-score in assay [20] was 0.467.
Take `COc1ccc([Si](C)(C)[C@H]2[C@H](CCO)O[C@@]3(C(=O)N(Cc4ccc(N5C(=O)c6cccc7cccc5c67)cc4)c4ccccc43)[C@@H]2C)cc1`: the composite z-score in assay [1] is -0.158; in assay [5], 0.338; in assay [6] it was -0.101; in the assay with Torsin-1A (Homo sapiens) [7], -0.294; with Torsin-1A (Homo sapiens) [8], -0.124; in assay [9], -0.0681. The composite z-score in assay [11] was -0.147. In addition, the z-score was -6.16 (inactive) in assay [2]; 0.399 (inactive) in [3]; -1.05 (inactive) in [4]; 1.19 (inactive) in [10]; 3.64 (inactive) in assay [12]; 2.29 (inactive) in assay [13]. Also, the z-score in [14] was -0.273 (inactive); in assay [15], 1.23 (inactive); in assay [16] it was 1.63; in assay [17], 0.469 (inactive); in assay [18], 0.821 (inactive); in [19] it was 0.378. Besides, the z-score in assay [20] is -1.02.
